Reference: ChEMBL document CHEMBL4513216, “Probing the Open Global Health Chemical Diversity Library for Multistage-Active Starting Points for Next-Generation Antimalarials” (ACS Infect Dis, 2020)
Among all 69,000 compounds or so, about 8,600 (12%) showed an effect of 50% or more. This is one part of a sample in which strong results are shown more often than they occur.

Each compound was assayed on Plasmodium berghei (assay: Screen against P. berghei liver stage (PbLuc), transformed with Luciferase, at 10uM). Details: tested at 10 uM.
Assay type: functional, HepG2

| Compound | INHIBITION [%] |
| --- | --- |
| c1cncc(-c2nnc(C3(c4ccc5c(c4)OCO5)CCOCC3)o2)c1 | 72.2 |
| CCn1ncc(CN2CCCC(C(=O)c3ccc(Cl)cc3)C2)c1C (stereo unspecified) | 18.5 |
| O=C(NCCCO)c1cc(-c2ccc3c(c2)CCO3)n[nH]1 | -49.2 |
| COC(=O)CC(NC(=O)c1cccc(N2CCCC2=O)c1)c1cccs1 (stereo unspecified) | 62.8 |
| CCN(CC)CCn1cc(NC2CCSCC2)cn1 | -3.21 |
| Cn1ccnc1CN1CCC2(CCCN2c2ncccn2)CC1 | 21.7 |
| CCc1nc(CN2CCCN(C(=O)c3cnc(C)cn3)CC2)cs1 | 10.733 |
| CC(C)(O)C1CCCN(C(=O)Nc2nc(-c3ccccc3)ns2)C1 (stereo unspecified) | -62.8 |
| Cn1cc(CN2CCC3(CCN(c4cnn(C)c4)C3=O)C2)cn1 (stereo unspecified) | 14.8 |
| COc1cccc(COCC(=O)N2CCN(S(C)(=O)=O)CC2)c1 | 28.74 |
| CN(C)CCNC(=O)Cc1cccc(I)c1 | 1.75 |
| O=C(CN1CCCCC1)N1CCC(c2cc(=O)n3c(n2)CCCCC3)C1 (stereo unspecified) | -15.3 |
| Cc1nn(C)c(N(C)C)c1CNCCCNS(C)(=O)=O | -66.8 |
| CCC(NC1Cc2ccccc2C1)c1ccc(S(C)(=O)=O)cc1 (stereo unspecified) | 29.4 |
| O=C(NC[C@H]1OC[C@@H](NC2COC2)[C@@H]1O)C1CCCC1 | 29 |
| CCc1nc(CS(=O)(=O)Cc2noc(C3CC3)n2)cs1 | 34 |
| Cc1cnc(N)c(C(=O)C2CCN(C(=O)c3cnc(C)cn3)CC2)c1 | -20.2 |
| CNC(=O)CN1CCOCC2(CCCN(Cc3ccoc3)C2)C1 (stereo unspecified) | -2.35 |
| O=c1c(NCCc2ccc(O)cc2)c(NCc2ccccn2)c1=O | 23.7 |
| c1cncc(Cc2nnc3n2CCN(CC2CCCNC2)CC3)c1 (stereo unspecified) | 16.3 |
| COc1ccc(-c2cn[nH]c2)cc1CNC1CCCC1 | 9.04 |
| CCC(CN1CCOCC1)NC(=O)Cc1c(C)[nH]c2cc(C)cc(C)c12 (stereo unspecified) | 6.32 |

| Compound | INHIBITION [%] |
| --- | --- |
| COCCN1CCC(c2ncc(C(=O)N3CCOCC3)c(C)n2)CC1 | -2.09 |
| O=C(c1ccc(Cl)cc1)N1CCn2c(nn(-c3ccc(Cl)cc3)c2=O)C1 | 35 |
| CCS(=O)(=O)N1CCCC(Cc2cnccn2)C1 (stereo unspecified) | 56 |
| O=C(c1ccc(=O)[nH]c1)N1C[C@H]2CC[C@@H](C1)N(Cc1ccccc1)C2 | -70.7 |
| CC1N(C)C(=O)COC12CCN(C(=O)CCc1ccccc1)CC2 (stereo unspecified) | 6.83 |
| CC(C(=O)N1CCC(Cc2ccc(F)cc2)CC1)n1ccnc1 (stereo unspecified) | 32.8 |
| CC(C)=CCC1(CO)CCCN(S(=O)(=O)N2CCCC2)C1 (stereo unspecified) | 91.2 |
| Cc1c2ncn(CC(=O)NC(C)C)c(=O)c2nn1C | 48.5 |
| Fc1cnc(N2CCOCC3(CCCN(c4cnccn4)C3)C2)nc1 (stereo unspecified) | -13.7 |
| CCN1CC[C@]2(CN(C(=O)C3CCOCC3)C[C@H]2c2ccccc2)C1=O | 20.1 |
| CNC(=O)c1nc2c(s1)CCN(C(=O)c1cccnc1)CC2 | -10.4 |
| O=C(CN1CCOCC1)N1CCC2(CCCN(C3CCOCC3)C2=O)C1 (stereo unspecified) | -9.02 |
| CN(Cc1ccco1)C(=O)CN1CCCCC1Cn1cncn1 (stereo unspecified) | 7.67 |
| O=C(c1ccoc1)N1CC[C@H]2[C@H]1CCN2S(=O)(=O)C1CC1 | 44.8 |
| Cc1ccccc1Cn1nnc2cc3c(cc2c1=O)OCCO3 | 37.5 |
| CC(O)C(=O)N1CCC(c2[nH]ncc2-c2ccccc2)CC1 (stereo unspecified) | 1.66 |
| Cc1nc(C)n(CC2CCCN(CCc3ccccc3)C2)n1 (stereo unspecified) | 38.8 |
| Cc1cccc(COC[C@]23COC[C@H]2CN(c2ncccn2)C3)n1 | 38.1 |
| CN(CC1CCN(CCO)CC1)CC(O)c1ccc(F)cc1F (stereo unspecified) | 59.1 |
| CSCC(=O)NC(Cc1ccc(C)cc1)c1ccccn1 (stereo unspecified) | 21.3 |
| O=C1CC2(CCN(Cc3ccc(-c4ccccc4)s3)C2)C(=O)N1 (stereo unspecified) | 21.2 |
| COC(=O)CC(c1cccnc1)c1oc(C)cc(=O)c1O (stereo unspecified) | -14.8 |

| Compound | INHIBITION [%] |
| --- | --- |
| O=C(NCCc1ccc(F)cc1)NC1CCCc2c1cnn2CCO (stereo unspecified) | 18.3 |
| CN1CCO[C@@H]2CN(C(=O)c3ccc4ncccc4c3)CC[C@@H]2C1 | 58.4 |
| CCN1CC2(CC1=O)CN(Cc1ccc(C)o1)CCN(C(=O)C(C)C)C2 (stereo unspecified) | 42.5 |
| Cn1cccc1C(=O)N1CC[C@H]2[C@@H]1CCC(=O)N2CC1CC1 | 54.1 |
| COCCC1CCN(CC(C)n2cnc3ccccc32)CC1 (stereo unspecified) | -3.47 |
| CC(C)NC(=O)c1cc2c([nH]c1=O)CC(c1cccs1)CC2=O (stereo unspecified) | 62.3 |
| COc1cc(Oc2cnc3ccccc3n2)ccc1CN1CCCC1 | 84.9 |
| O=C(NC1CC1)c1cc2c(nc1O)CC(c1cccs1)CC2=O (stereo unspecified) | 75.2 |
| O=C(CCO)N1C[C@@H]2CC[C@H]1CN(C1Cc3ccccc3C1)C2 | -43.5 |
| CCNC(=O)[C@@H]1CCCN1[C@@H](C(=O)NC)C1CC1 | 51.9 |
| CCCN1CCN(C(=O)c2cccc(C)n2)[C@H]2CS(=O)(=O)C[C@H]21 | 21.2 |
| COc1ccc(S(=O)(=O)N2CCC(O)(CN(C)C)C2)cc1 (stereo unspecified) | 38.2 |
| CCc1noc(C2CCCCN2C(=O)c2cc(C)on2)n1 (stereo unspecified) | 22.6 |
| CC(C)n1[nH]c(=O)c2c1NC(=O)CC2C1CCCCC1 (stereo unspecified) | -25.6 |
| Cc1nc(COC[C@@H]2CC[C@H]3[C@H](CCN3S(C)(=O)=O)O2)cs1 | 25 |
| CC1=NOC2(CCN(Cc3c[nH]c4ccccc34)CC2)C1 | 43.3 |
| Cc1ccc(OCC(O)COC2CCOCC2)c(Cl)c1 (stereo unspecified) | 71.3 |
| CCc1ccc(C(=O)N2CC[C@H](Oc3cccnc3C)[C@@H](O)CC2)cc1 | 78.2 |
| COCCN(C)c1ccc(NCc2cscn2)nc1 | 75.1 |
| O=C(NCCn1nc(-n2cncn2)ccc1=O)c1ccsc1 | 6.12 |
| COC(=O)CC1CN(Cc2c(Cl)ccc3cccnc23)CCO1 (stereo unspecified) | -14.2 |
| CCn1nc(C)cc1C(=O)N1CC[C@H](OC)[C@H]2CN(CC3CC3)C[C@H]21 | -6.39 |
